Laboratory results: PubChem BioAssay (Tox21)
Results filed as inconclusive are left out. The source made the active and inactive calls. Calls come from the whole dose curve; as a rule, active = well fitted curve in the direction sought with a large enough effect in the repeat runs; inconclusive = weak or mixed curves; inactive = no such curve, though single readings can be large; an effect the other way counts as inactive or inconclusive.

Legend:
[1] = A CellTox Green Cytotoxicity Assay to monitor cytotoxicity in HEK293 cells - 40 hour (AID 1224871); note: nearly all actives have a fitted effect of over 45% in size
Summary of the method: (§1)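 Seeding of HEK293 cells together with cytotoxicity dye preceded a 5 h incubation at 37 C/5% CO2. Test compounds in DMSO were then added and fluorescence monitored across 40 h.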

[2] = qHTS RealTime-Glo MT Cell Viability Assay in HEK293 cells - 16 hour (AID 1224872); note: top concentration of the series differs between compounds; nearly all actives have a fitted effect of over 50% in size
Summary of the method: (§2)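 Cells + reagent dispensed (600 cells/well, HEK293) → 5 h at 37 C/5% CO2 → 23 nL compound in DMSO pinned → 40 h at 37 C → luminescence read at 0, 8, 16, 24, 32, 40 h.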

[3] = qHTS RealTime-Glo MT Cell Viability Assay in HepG2 cells - 8 hour (AID 1224873); note: nearly all actives have a fitted effect of over 55% in size
Summary of the method: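 HepG2 cells mixed with RealTime-Glo MT reagents (NanoLuc plus cell-permeant prosubstrate) were seeded at 600 cells/well, incubated 5 h at 37 C/5% CO2, then pinned with compounds in DMSO; nonlytic luminescence tracked viability during 40 h treatment.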

[4] = qHTS RealTime-Glo MT Cell Viability Assay in HEK293 cells - 40 hour (AID 1224874); details: RealTime-Glo luminescence; max response: active compounds read low; note: nearly all actives have a fitted effect of over 50% in size
Summary of the method: (§3)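 Tox21 screen in HEK293 using RealTime-Glo MT chemistry, with cells and reagent co-dispensed. Luminescence proportional to viable cell number was captured at intervals during 40 h compound exposure at 37 C.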

[5] = A CellTox Green Cytotoxicity Assay to monitor cytotoxicity in HEK293 cells - 24 hour (AID 1224875); note: series mostly up to about 77 µM; nearly all actives have a fitted effect of over 45% in size
Summary of the method: as §1

[6] = A CellTox Green Cytotoxicity Assay to monitor cytotoxicity in HepG2 cells - 16 hour (AID 1224876); note: nearly all actives have a fitted effect of over 45% in size
Summary of the method: (§4)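 Nonlytic assay: viable cells exclude the dye, so fluorescence scales with cell death. HepG2 at 600 cells/well, compounds added after 5 h, signal read across 40 h.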

[7] = qHTS RealTime-Glo MT Cell Viability Assay in HepG2 cells - 32 hour (AID 1224877); note: nearly all actives have a fitted effect of over 55% in size
Summary of the method: (§5)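 Real-time, nonlytic viability: 600 HepG2 cells/well mixed with NanoLuc enzyme plus prosubstrate; 5 h settle, compound (DMSO) added by pintool; luminescence monitored over 40 h at 37 C.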

[8] = A CellTox Green Cytotoxicity Assay to monitor cytotoxicity in HepG2 cells - 24 hour (AID 1224878); note: nearly all actives have a fitted effect of over 45% in size
Summary of the method: as §4

[9] = A CellTox Green Cytotoxicity Assay to monitor cytotoxicity in HepG2 cells - 40 hour (AID 1224879); note: nearly all actives have a fitted effect of over 40% in size
Summary of the method: as §4

[10] = qHTS RealTime-Glo MT Cell Viability Assay in HEK293 cells - 0 hour (AID 1224880)
Summary of the method: as §3

[11] = A CellTox Green Cytotoxicity Assay to monitor cytotoxicity in HepG2 cells - 0 hour (AID 1224882); note: nearly all actives have a fitted effect of over 35% in size
Summary of the method: as §4

[12] = A CellTox Green Cytotoxicity Assay to monitor cytotoxicity in HepG2 cells - 32 hour (AID 1224883); note: nearly all actives have a fitted effect of over 50% in size
Summary of the method: as §4

[13] = A CellTox Green Cytotoxicity Assay to monitor cytotoxicity in HEK293 cells - 8 hour (AID 1224884); note: nearly all actives have a fitted effect of over 35% in size
Summary of the method: as §1

[14] = qHTS RealTime-Glo MT Cell Viability Assay in HepG2 cells - 16 hour (AID 1224885); note: nearly all actives have a fitted effect of over 50% in size
Summary of the method: as §5

[15] = qHTS RealTime-Glo MT Cell Viability Assay in HEK293 cells - 24 hour (AID 1224886)
Summary of the method: as §2

[16] = qHTS RealTime-Glo MT Cell Viability Assay in HEK293 cells - 8 hour (AID 1224887)
Summary of the method: as §3

[17] = A CellTox Green Cytotoxicity Assay to monitor cytotoxicity in HEK293 cells - 16 hour (AID 1224888); note: nearly all actives have a fitted effect of over 35% in size
Summary of the method: as §1

[18] = qHTS RealTime-Glo MT Cell Viability Assay in HepG2 cells - 0 hour (AID 1224889); note: nearly all actives have a fitted effect of over 50% in size
Summary of the method: as §5

[19] = A CellTox Green Cytotoxicity Assay to monitor cytotoxicity in HepG2 cells - 8 hour (AID 1224890); note: nearly all actives have a fitted effect of over 45% in size
Summary of the method: as §4

[20] = A CellTox Green Cytotoxicity Assay to monitor cytotoxicity in HEK293 cells - 32 hour (AID 1224881); note: nearly all actives have a fitted effect of over 40% in size
Summary of the method: as §1
% is set by controls: 0 for no effect and ±100 for the full control effect.

Cc1cc2c(cc1S(N)(=O)=O)S(=O)(=O)CCC2
inactive: Potency [1] | Potency [2] | Potency [3] | max response [4] 2.68% | Potency [5] | Potency [6] | Potency [7] | Potency [8] | Potency [9] | Potency [10] | Potency [11] | Potency [12] | Potency [13] | Potency [14] | Potency [15] | Potency [16] | Potency [17] | Potency [18]

Nc1c2c(nc3ccccc13)CCCC2O (stereo not drawn)
inactive: Potency [1] | Potency [2] | Potency [3] | max response [4] 24.6% | Potency [5] | Potency [6] | Potency [7] | Potency [8] | Potency [9] | Potency [10] | Potency [11] | Potency [12] | Potency [13] | Potency [14] | Potency [15] | Potency [16] | Potency [17] | Potency [18]

CCS(=O)(=O)c1ccc(OC)c(C(=O)OC)c1
inactive: Potency [1] | Potency [2] | Potency [3] | max response [4] 5.71% | Potency [5] | Potency [6] | Potency [7] | Potency [8] | Potency [9] | Potency [10] | Potency [11] | Potency [12] | Potency [13] | Potency [14] | Potency [15] | Potency [16] | Potency [17] | Potency [18] | Potency [19]

NCCc1cnc[nH]1
inactive: Potency [1] | Potency [2] | Potency [3] | max response [4] -0.307% | Potency [5] | Potency [6] | Potency [7] | Potency [8] | Potency [9] | Potency [10] | Potency [20] | Potency [11] | Potency [12] | Potency [13] | Potency [15] | Potency [16] | Potency [17] | Potency [18] | Potency [19]

CCCCNC(=O)NCCCC
inactive: Potency [1] | Potency [2] | Potency [3] | max response [4] -3.77% | Potency [5] | Potency [6] | Potency [7] | Potency [8] | Potency [9] | Potency [10] | Potency [11] | Potency [12] | Potency [13] | Potency [15] | Potency [16] | Potency [17] | Potency [18] | Potency [19]

CCCCC/C=C\CCC=O
inactive: Potency [1] | Potency [2] | Potency [3] | max response [4] 1.73% | Potency [5] | Potency [6] | Potency [7] | Potency [8] | Potency [9] | Potency [10] | Potency [20] | Potency [11] | Potency [12] | Potency [13] | Potency [15] | Potency [16] | Potency [17] | Potency [18] | Potency [19]

CC(C)(O)C(=O)c1ccccc1
inactive: Potency [1] | Potency [2] | Potency [3] | max response [4] 1.69% | Potency [5] | Potency [6] | Potency [7] | Potency [8] | Potency [9] | Potency [10] | Potency [11] | Potency [12] | Potency [13] | Potency [14] | Potency [15] | Potency [16] | Potency [17] | Potency [18] | Potency [19]

CCOC(=O)Nc1ccc(NCc2ccc(F)cc2)nc1N
inactive: Potency [1] | Potency [2] | Potency [3] | max response [4] -2.14% | Potency [5] | Potency [6] | Potency [7] | Potency [8] | Potency [9] | Potency [10] | Potency [11] | Potency [12] | Potency [13] | Potency [15] | Potency [16] | Potency [17] | Potency [18] | Potency [19]

C[C@](N)(Cc1ccc(O)cc1)C(=O)O
inactive: cytotoxicity increase [1] 1.26% [at 6.97 µM] | activity change, negative = cytotoxicity [2] 1.36% [at 6.97 µM] | viability change, negative = cytotoxic [3] 1.11% [at 6.97 µM] | max response [4] 0.763% | activity change [5] 2.77% [at 6.97 µM, active compounds read high] | cytotoxicity increase [6] -1.17% [at 6.97 µM] | activity change, negative = cytotoxic [7] 3.47% [at 6.97 µM] | cytotoxicity [8] -1.48% [at 6.97 µM] | cytotoxicity increase [9] -2.6% [at 6.97 µM] | activity change, negative = cytotoxicity [10] 0.416% [at 6.97 µM] | cytotoxicity increase [20] 3.03% [at 6.97 µM] | cytotoxicity [11] 0.583% [at 6.97 µM] | cytotoxicity increase [12] -6.04% [at 6.97 µM] | cytotoxicity increase [13] 2.1% [at 6.97 µM] | activity change, negative = cytotoxicity [15] 0.918% [at 6.97 µM] | activity change, negative = cytotoxicity [16] 3.77% [at 6.97 µM] | activity change [17] 4.06% [at 6.97 µM, active compounds read high] | activity change, negative = cytotoxicity [18] -5.13% [at 6.97 µM] | cytotoxicity increase [19] -1.36% [at 6.97 µM]

C=COCC1CCC(CO)CC1 (stereo not drawn)
inactive: Potency [1] | Potency [2] | Potency [3] | max response [4] 11.5% | Potency [5] | Potency [6] | Potency [7] | Potency [8] | Potency [9] | Potency [20] | Potency [11] | Potency [12] | Potency [13] | Potency [14] | Potency [15] | Potency [16] | Potency [17] | Potency [18]

CC/C=C\CC/C=C/C(OCC)OCC
inactive: Potency [1] | Potency [2] | Potency [3] | max response [4] 11.7% | Potency [5] | Potency [6] | Potency [7] | Potency [8] | Potency [9] | Potency [10] | Potency [20] | Potency [11] | Potency [12] | Potency [13] | Potency [15] | Potency [16] | Potency [17] | Potency [18] | Potency [19]

O=C1OC(=O)C2CCCCC12 (stereo not drawn)
inactive: Potency [1] | Potency [2] | Potency [3] | max response [4] 1.13% | Potency [5] | Potency [6] | Potency [7] | Potency [8] | Potency [9] | Potency [10] | Potency [11] | Potency [12] | Potency [13] | Potency [14] | Potency [15] | Potency [16] | Potency [17] | Potency [18] | Potency [19]
